Cruzain Triton: qHTS Assay for Promiscuous and Specific Inhibitors of Cruzain (with detergent); purified cruzain, Z-FR-AMC fluorescence, 0.01% Triton; Cruzipain (Trypanosoma cruzi), P25779; AID 1478, 2009; 200,000 tested, 0.43% active; Potency, µM, for the others: max response, negative = inhibition, actives largely listed as inhibitors;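 further: plate controls were neutral wells for no effect and buffer without enzyme for full effect; nearly all actives have a fitted effect of over 40% in size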
Target sequence (P25779 123-467 limits assumed): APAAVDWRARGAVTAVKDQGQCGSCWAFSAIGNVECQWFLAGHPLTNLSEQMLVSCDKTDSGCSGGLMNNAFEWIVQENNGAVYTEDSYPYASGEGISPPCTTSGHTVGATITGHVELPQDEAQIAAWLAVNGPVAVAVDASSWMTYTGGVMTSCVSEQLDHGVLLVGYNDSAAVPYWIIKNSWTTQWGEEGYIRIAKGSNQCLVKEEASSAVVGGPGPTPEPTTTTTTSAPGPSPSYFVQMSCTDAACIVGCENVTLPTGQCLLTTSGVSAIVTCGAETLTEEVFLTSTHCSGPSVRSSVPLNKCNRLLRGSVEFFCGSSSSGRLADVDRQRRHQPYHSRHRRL
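Z-FR-AMC hydrolysis (2 uM substrate) by cruzain (1.5 nM) monitored kinetically at ex 360/em 450 nm after 15 min room-temperature compound exposure; 0.01% Triton X-100, pH 5.5, 5 mM DTT.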
Cruzain inh noDet: qHTS Assay for Promiscuous and Specific Inhibitors of Cruzain (without detergent) | Cruzipain (Trypanosoma cruzi), P25779 | purified cruzain, Z-FR-AMC fluorescence, no detergent | Potency, µM, without a hit: max response, negative = inhibition, usual class: inhibitors | 200,000 tested, 2.3% active | AID 1476, 2009;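 further: plate controls were enzyme without inhibitor for no effect and buffer without enzyme for full effect; nearly all actives have a fitted effect of over 40% in size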
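Purified cruzain at 1.5 nM, pre-incubated 15 min with compound at room temperature in 100 mM sodium acetate pH 5.5, 5 mM DTT, 0.00005% Triton X-100. Reaction started with 2 uM Z-FR-AMC; AMC fluorescence increase over 60 s gives rate.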
Numbers without * were called inactive; ? = inconclusive; ! = not active in a repeat. The list is not random: actives were taken first. Their share in the collection is about 2.6%. The call rests on the fitted dose curve; in most records, active means well fitted curve in the direction sought with a large enough effect; inconclusive means small, poorly fitted or top-dose-only effect, or another doubt; inactive means no such curve, though single readings can be large; an effect the other way counts as inactive or inconclusive. Potency means the concentration at half of the fitted maximal effect.

SMILES	Cruzain Triton	Cruzain inh noDet
CC(C)(C)C1CCc2oc3ccc(NS(=O)(=O)c4cc(Cl)ccc4Cl)cc3c2C1 (configuration not stated)	-2%	4µM*
COc1ccc(Nc2nc(-c3cc4cccc(OC)c4oc3=O)cs2)cc1	0%	?
O=C(Nc1cc(-c2ccccc2F)nn1-c1ccccc1)c1ccccc1Br	0%	32µM*
O=C(CSc1nc2ccccc2c(=O)n1-c1ccc(Cl)cc1)N/N=C/C=C/c1ccccc1[N+](=O)[O-]	-3%	10µM*
O=C(CSc1nc(-c2ccccc2)no1)N1CCN(c2ccc(F)cc2)CC1	2%	-3%
C=CCCC(=O)Nc1nc(C)c(-c2csc(Nc3ccccc3OC)n2)s1	-9%	?
Cc1cc(C)c(NC(=O)C(C)n2nnc3sc(-c4ccccc4)cc3c2=O)c(C)c1 (configuration not stated)	4%	?
CCCc1cnc2c(c1SCC(=O)N(C)c1ccccc1)c(=O)n(C)c(=O)n2C	0%	-3%
COc1ccccc1-c1cc(-c2ccccc2)nc(SC(C(N)=O)c2ccccc2)c1C#N (configuration not stated)	5%	7.9µM*
Cc1cc(C)cc(NS(=O)(=O)c2ccc3[nH]cc(C(=O)NCCc4ccccc4)c(=O)c3c2)c1	-2%	?
CC(=O)Cc1nsc(NC(=O)c2ccc(-c3cccc(C(F)(F)F)c3)o2)n1	4%	3%
COc1ccc(-c2c3c([nH]c(=S)c2C#N)CCC3)cc1	-1%	16µM*
Cc1ccc(S(=O)(=O)c2c(N)n(/N=C/c3ccco3)c3nc4ccccc4nc23)cc1C	-22%	16µM*
CC(C)(CCc1nc2ccccc2[nH]1)C(=O)O	1%	1%
O=C(N/N=C\c1ccc(CNS(=O)(=O)c2ccccc2)o1)C(=O)Nc1ccc(F)cc1	1%	?
COCCNC(=O)CSc1cn(CC(=O)N2CCCCCC2)c2ccccc12	-4%	-12%
CC(C)(C)C(=O)Cn1c(=O)n(CCCCCC(=O)NCc2ccccc2Cl)c(=O)c2sccc21	-11%	10%
COC(=O)c1cccc(C23CC4(C2)[C@H](CN(Cc2ccc(-c5ccccc5)cc2)[C@@H]4c2ccccc2)C3c2ccc(Cl)nc2)c1 (some centres not stated)	2%	7.9µM*
CCCSC1=C(C#N)C(c2cccs2)C(C(=O)Nc2ccccc2)=C(C)N1 (configuration not stated)	-12%	25µM*
CCC(=O)Nc1ccccc1-c1nc2ccccc2n(Cc2cccc(Br)c2)c1=O	-10%	-4%
CN(C)Cc1c(O)ccc2c3c(c(=O)oc12)CCCCC3	22µM*	?
Cc1nn(-c2ccccc2)c(N2CCCC2)c1/C=N/NC(=O)c1cc(-c2cccnc2)nc2ccccc12	-7%	24%
CC1=CC(C)(C)n2c(O)c(N=NC(N)=S)c3cccc1c32	-21%	-4%
Cc1ccc(N2C(=O)/C(=C/c3cccnc3)SC2=S)cc1	-3%	?
O=C(CSc1nc2c([nH]c3ccccc32)c(=O)n1-c1ccc(F)cc1)N1CCCCCC1	-1%	7%
SMILES	Cruzain Triton	Cruzain inh noDet
COc1c(C)cc(Br)cc1C(=O)Nc1ccc(C)cc1[N+](=O)[O-]	1%	25µM*
CC1CN(C(=O)N2CCC(C(=O)NC3CCCCCC3)CC2)c2ccccc2O1 (configuration not stated)	-3%	7.9µM*
O=c1oc2ccccc2cc1-c1cn2cc(Cc3ccc(Br)cc3)sc2n1	-2%	3%
CCc1ccc(CNC(=O)C(CC)n2nc(C)c3c(C)n(-c4ccccc4)nc3c2=O)cc1 (configuration not stated)	1%	-9%
Cc1ccc(-c2nnn(CC(=O)N3CCN(c4nc5ccccc5s4)CC3)n2)cc1	12%	10µM*
Cc1cc(C)n2nc(-c3cccnc3)nc2n1	3%	5%
CCCCCCCCCCCCCCCC(=O)OCC(O)C1OC(=O)C(O)=C1O (configuration not stated)	-14%	?
CCOC(=O)Cn1c(=O)n(C2CCCCC2)c2nc(-c3ccc(CC)cc3)nc(C(N)=O)c21	0%	-8%
NC(=O)c1ccccc1NC(=O)CN1c2ccccc2S(=O)(=O)c2ccccc21	-3%	-8%
CCN(CC)CCCNC(=O)C(C)n1nc(C)n2c(cc3occc32)c1=O (configuration not stated)	-3%	1%
CC(C)(C)c1ccc(/C=N/NC(=S)NCc2ccccc2)cc1	-5%	?
Cc1ccc(NC(=O)COC(=O)c2ccccc2Nc2ccccc2)cc1	-9%	?
N#Cc1cc2c(=O)n3ccccc3nc2n(-c2nnc(SCc3ccccc3Cl)s2)c1=O	-2%	5%
COc1cc(Nc2ncc3c(n2)CCN(Cc2cccc(C)c2)C3)cc(OC)c1	-7%	-4%
Nc1nc(NC(=O)c2cccc(S(=O)(=O)N3CCCCCC3)c2)nc(-c2ccccc2)n1	0%	20µM*
O=C(Nc1ncc(S(=O)(=O)c2ccc([N+](=O)[O-])cc2)s1)c1cccc2ccccc12	-4%	13µM*
Cc1ccc(C)c(NC(=O)CCCn2c(C)c3cnn(-c4ccccc4)c(=O)c3c2C)c1	-6%	23%
COc1cccc(NC(=O)C2CCN(S(=O)(=O)c3ccc4[nH]c5c(c4c3)CCCCC5)CC2)c1	-2%	20µM*
CCOc1ccccc1N=C1SC(CC(=O)Nc2ccc(OC)cc2OC)C(=O)N1CCC1=CCCCC1 (configuration not stated)	-4%	?
COc1cccc(CN2c3ccccc3-c3nc(SCC(=O)Nc4ccccc4Cl)ncc3S2(=O)=O)c1	-3%	16µM*
COc1ccc(OC/C(O)=C(\C#N)c2nc3ccccc3[nH]2)cc1	-1%	25µM*
O=c1c2cc3c(cc2nc2sc(Nc4ccc(F)c(Cl)c4)nn12)OCO3	2%	1%
OCCNc1ncnc2c1ncn2[C@@H]1O[C@@H](CO)[C@H](O)[C@@H]1O	0%	10%
COc1ccc(OC)c(CNC(=O)c2cnc3c(C)cccn3c2=O)c1	2%	10%
CC1(C)N=C(N)NC(Nc2cccc(Br)c2)=N1	-1%	6%
SMILES	Cruzain Triton	Cruzain inh noDet
CCOCC(=O)Nc1ccc(-c2cn3c(C)csc3n2)cc1	-3%	-1%
O=C(COC(=O)CCC1CCCC1)Nc1nc2c(F)c(F)c(F)cc2s1	-4%	10µM*
CC(C(=O)Nc1cc([N+](=O)[O-])ccc1Cl)N1CCN(c2ccccc2)CC1 (configuration not stated)	-2%	1%
COC(=O)CSc1nc(N)c(C#N)c(-c2ccco2)c1C#N	-3%	7%
NS(=O)(=O)c1ccc(NC(=O)N2c3ccccc3Sc3ccccc32)cc1	-2%	1%
CC(C)c1cc(-c2nc(-c3ccccc3)no2)n[nH]1	-4%	2%
CCCC(=O)Nc1nnc(SCc2cc(=O)c3ccc(C)cc3[nH]2)s1	2%	-20%

From PubChem
